Test results reported in PubChem BioAssay AID1159580 (chemical genetic matrix, 2015).
Several values for one entry are separate records, joined by “and”; a condition that tells them apart may be missing. Equal entries are not always repeated. In all, about 5,500 compounds went through this assay and about 2,000 (36%) were called active. About 18% were inconclusive and are not listed. Cut-off read from the data, not from the text of the source: active = normalized growth mostly below about 0.91 (no sharp cut-off); inconclusive = no clear call, values can overlap the other calls; inactive = mostly above about 0.92. Some of the results follow.

Test: chemical genetic growth profiling, strain panel (AID 1159580);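 note: tested at 20 µM; growth read once vehicle control cultures reached saturation at 30 °C; 1 = growth at the plate median or of vehicle wells; lower values mean less growth of the strain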
Conditions: growth OD

Measured: normalized growth

CC(C)[N+](C)(CCOC(=O)C1c2ccccc2Oc2ccccc21)C(C)C
inactive: S. cerevisiae deletion strains, locus YJR075W, strain HOC1, stronger effect = lower value 1.02 | S. cerevisiae deletion strains, locus YKL009W, strain mrt4, stronger effect = lower value 1.02 | S. cerevisiae deletion strains, locus YKL068W, stronger effect = lower value 1.01 | S. cerevisiae deletion strains, locus YKL085W, strain MDH1 (second series), stronger effect = lower value 1.01 | S. cerevisiae deletion strains, locus YKL085W, strain MDH1, stronger effect = lower value 1.01 | S. cerevisiae deletion strains, locus YKL160W, strain elf1, stronger effect = lower value 1.04 | S. cerevisiae deletion strains, locus YKL190W, strain CNB1, stronger effect = lower value 1.02 | S. cerevisiae deletion strains, locus YKR001C, strain vps1, stronger effect = lower value 1.01 | S. cerevisiae deletion strains, locus YKR026C, strain gcn3, stronger effect = lower value 0.997 | S. cerevisiae deletion strains, locus YKR091W, strain srl3, stronger effect = lower value 0.994 | S. cerevisiae deletion strains, locus YLL001W, strain dnm1, stronger effect = lower value 1.01 | S. cerevisiae deletion strains, locus YLL026W, stronger effect = lower value 1.02 | S. cerevisiae deletion strains, locus YLL041C, strain sdh2, stronger effect = lower value 1 | S. cerevisiae deletion strains, locus YLR027C, strain aat2, stronger effect = lower value 1 | S. cerevisiae deletion strains, locus YLR039C, strain RIC1, stronger effect = lower value 1.05 | S. cerevisiae deletion strains, locus YLR058C, strain SHM2, stronger effect = lower value 1.01 | S. cerevisiae deletion strains, locus YLR102C, strain apc9, stronger effect = lower value 1 | S. cerevisiae deletion strains, locus YLR113W, strain HOG1, stronger effect = lower value 1.02 | S. cerevisiae deletion strains, locus YLR221C, strain rsa3, stronger effect = lower value 0.996 | S. cerevisiae deletion strains, locus YLR258W, strain gsy2, stronger effect = lower value 1.02 | S. cerevisiae deletion strains, locus YLR262C, strain YPT6 (second series), stronger effect = lower value 1 | S. cerevisiae deletion strains, locus YLR262C, strain YPT6, stronger effect = lower value 1.07 | S. cerevisiae deletion strains, locus YLR268W, strain sec22, stronger effect = lower value 1.02 | S. cerevisiae deletion strains, locus YLR320W, strain mms22, stronger effect = lower value 0.985 | S. cerevisiae deletion strains, locus YLR330W, strain CHS5, stronger effect = lower value 1 | S. cerevisiae deletion strains, locus YLR342W, strain FKS1 (second series), stronger effect = lower value 1.02 | S. cerevisiae deletion strains, locus YLR342W, strain FKS1, stronger effect = lower value 1.02 | S. cerevisiae deletion strains, locus YLR357W, strain rsc2, stronger effect = lower value 1.02 | S. cerevisiae deletion strains, locus YLR370C, strain arc18, stronger effect = lower value 1.01 | S. cerevisiae deletion strains, locus YLR371W, strain rom2, stronger effect = lower value 1.01 | S. cerevisiae deletion strains, locus YLR384C, strain iki3, stronger effect = lower value 1.02 | S. cerevisiae deletion strains, locus YLR418C, strain cdc73, stronger effect = lower value 1.02 | S. cerevisiae deletion strains, locus YML016C, strain PPZ1, stronger effect = lower value 1 | S. cerevisiae deletion strains, locus YML032C, strain rad52, stronger effect = lower value 1.01 | S. cerevisiae deletion strains, locus YML120C, strain ndi1, stronger effect = lower value 1.01 | S. cerevisiae deletion strains, locus YML124C, strain tub3, stronger effect = lower value 1.01 | S. cerevisiae deletion strains, locus YMR058W, strain fet3, stronger effect = lower value 1 | S. cerevisiae deletion strains, locus YMR078C, strain ctf18, stronger effect = lower value 1 | S. cerevisiae deletion strains, locus YMR125W, strain sto1, stronger effect = lower value 1 | S. cerevisiae deletion strains, locus YMR129W, stronger effect = lower value 1.01 | S. cerevisiae deletion strains, locus YMR205C, strain PFK2, stronger effect = lower value 0.998 | S. cerevisiae deletion strains, locus YMR223W, strain ubp8, stronger effect = lower value 0.994 | S. cerevisiae deletion strains, locus YMR231W, strain pep5, stronger effect = lower value 1.01 | S. cerevisiae deletion strains, locus YMR307W, strain GAS1, stronger effect = lower value 1.01 and 1.02 | S. cerevisiae deletion strains, locus YNL067W, strain RPL9B, stronger effect = lower value 1.01 | S. cerevisiae deletion strains, locus YNL071W, strain lat1, stronger effect = lower value 1.01 | S. cerevisiae deletion strains, locus YNL128W, strain TEP1, stronger effect = lower value 1.02 | S. cerevisiae deletion strains, locus YNL153C, strain GIM3, stronger effect = lower value 1.01 and 0.989 | S. cerevisiae deletion strains, locus YNL175C, strain NOP13, stronger effect = lower value 1.02 | S. cerevisiae deletion strains, locus YNL183C, strain NPR1, stronger effect = lower value 0.971 | S. cerevisiae deletion strains, locus YNL197C, strain WHI3, stronger effect = lower value 0.999 | S. cerevisiae deletion strains, locus YNL209W, strain ssb2, stronger effect = lower value 1.01 | S. cerevisiae deletion strains, locus YNL224C, strain SQS1, stronger effect = lower value 1 | S. cerevisiae deletion strains, locus YNL233W, strain BNI4, stronger effect = lower value 1.01 | S. cerevisiae deletion strains, locus YNL248C, strain rpa49, stronger effect = lower value 1.04 | S. cerevisiae deletion strains, locus YNL250W, strain rad50, stronger effect = lower value 1.02 | S. cerevisiae deletion strains, locus YNL271C, strain bni1, stronger effect = lower value 1.01 | S. cerevisiae deletion strains, locus YNL298W, strain CLA4, stronger effect = lower value 1.03 | S. cerevisiae deletion strains, locus YNL307C, strain MCK1, stronger effect = lower value 1 | S. cerevisiae deletion strains, locus YNL322C, strain KRE1 (second series), stronger effect = lower value 1.02 | S. cerevisiae deletion strains, locus YNR049C, strain mso1, stronger effect = lower value 1.01 | S. cerevisiae deletion strains, locus YNR052C, strain pop2, stronger effect = lower value 1.01 | S. cerevisiae deletion strains, locus YOL006C, strain TOP1, stronger effect = lower value 1 | S. cerevisiae deletion strains, locus YOL012C, strain htz1 0.959 | S. cerevisiae deletion strains, locus YOL147C, strain pex11, stronger effect = lower value 1.01 | S. cerevisiae deletion strains, locus YOR001W, strain rrp6, stronger effect = lower value 0.976 | S. cerevisiae deletion strains, locus YOR061W, strain CKA2, stronger effect = lower value 1.01 | S. cerevisiae deletion strains, locus YOR069W, strain VPS5, stronger effect = lower value 1 | S. cerevisiae deletion strains, locus YOR070C, strain gyp1, stronger effect = lower value 1.01 | S. cerevisiae deletion strains, locus YOR080W, strain dia2, stronger effect = lower value 1.01 | S. cerevisiae deletion strains, locus YOR083W, strain WHI5 (second series), stronger effect = lower value 1.01 | S. cerevisiae deletion strains, locus YOR083W, strain WHI5, stronger effect = lower value 0.979 | S. cerevisiae deletion strains, locus YOR106W, strain vam3, stronger effect = lower value 1.03 | S. cerevisiae deletion strains, locus YOR136W, strain idh2, stronger effect = lower value 1 | S. cerevisiae deletion strains, locus YOR144C, strain elg1, stronger effect = lower value 1 | S. cerevisiae deletion strains, locus YOR184W, strain ser1, stronger effect = lower value 1.01 | S. cerevisiae deletion strains, locus YOR231W, strain MKK1, stronger effect = lower value 0.991 | S. cerevisiae deletion strains, locus YOR265W, strain rbl2, stronger effect = lower value 1 | S. cerevisiae deletion strains, locus YOR270C, strain vph1, stronger effect = lower value 1.04 | S. cerevisiae deletion strains, locus YOR290C, strain snf2, stronger effect = lower value 1.02 | S. cerevisiae deletion strains, locus YOR316C, strain cot1, stronger effect = lower value 1.01 | S. cerevisiae deletion strains, locus YPL051W, strain arl3, stronger effect = lower value 1.02 | S. cerevisiae deletion strains, locus YPL055C, strain LGE1, stronger effect = lower value 1.01 | S. cerevisiae deletion strains, locus YPL078C, strain atp4, stronger effect = lower value 1.02 | S. cerevisiae deletion strains, locus YPL106C, strain sse1, stronger effect = lower value 1.01 | S. cerevisiae deletion strains, locus YPL240C, strain hsp82, stronger effect = lower value 1.01 | S. cerevisiae deletion strains, locus YPL241C, strain CIN2, stronger effect = lower value 1.01 | S. cerevisiae deletion strains, locus YPL256C, strain CLN2, stronger effect = lower value 1.06 | S. cerevisiae deletion strains, locus YPR119W, strain clb2, stronger effect = lower value 0.996 | S. cerevisiae deletion strains, locus YPR141C, strain kar3, stronger effect = lower value 1.01 | S. cerevisiae deletion strains, locus YPR163C, strain tif3, stronger effect = lower value 1 | S. cerevisiae deletion strains, locus YPR167C, strain met16, stronger effect = lower value 1 | S. cerevisiae deletion strains, strain wtn01, stronger effect = lower value 1.01 | S. cerevisiae strains, strain wild type, stronger effect = lower value 1
